An excerpt weighted towards active compounds, which were near 28% of everything screened.
CYP2C9 activ – CYP2C9 (human) activation; activation factor at 5 µM; 1.4% of 96,000 active; recombinant CYP2C9, luciferin-H conversion, luminescence; active compounds read high; factor 1 = untreated enzyme, 0 = blocked; P11712;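 active = activation factor of 2 or more for CYP2C9 at a 5 µM dose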;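 also: 0 = sulfaphenazole-blocked wells and 1 = vehicle-only wells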
CD11b adhes inh – CD11b/CD18-fibrinogen binding inhibition; P05107+P11215; 0.54% of 93,000 active; AID 1497; inhibition, % at 10 µM; K562 CD11b/CD18 adhesion to fibrinogen, ATPlite luminescence; Mn2+ added to activate the integrin;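 active = primary inhibition of 50% or more at 10 µM, then 40% or more on retest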
CD11b adhes enh – CD11b/CD18-fibrinogen binding enhancement. 0.07% of 93,000 active. K562 CD11b/CD18 adhesion to fibrinogen, ATPlite luminescence. P05107+P11215. activation, % at 10 µM;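 active = 10 µM primary screen giving 50% or more activity, confirmed by 40% or more on retest at that dose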
CYP2C9 inhib – blocks human cytochrome P450 2C9 | P11712 | CYP2C9 Supersomes, luciferin-H conversion, luminescence | inhibition, % at 5 µM | 20% of 96,000 active;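 active = blocking of liver enzyme CYP2C9 beyond about 50% at 5 µM, limit read from the data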
CYP2C19 act – increases human CYP2C19 enzyme activity | P33261 | recombinant CYP2C19, luciferin-H EGE luminescence; active compounds read high; 0 = fully inhibited enzyme, 1 = untreated enzyme | activation factor at 5 µM | 96,000 tested, under 10 active | AID 1025;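 active = activation factor of at least 2 at 5 µM in the primary screen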;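 also: 0 = wells with 2.5 mM tranylcypromine and 1 = vehicle-only wells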
Target sequence (P33261 whole entry, looked up): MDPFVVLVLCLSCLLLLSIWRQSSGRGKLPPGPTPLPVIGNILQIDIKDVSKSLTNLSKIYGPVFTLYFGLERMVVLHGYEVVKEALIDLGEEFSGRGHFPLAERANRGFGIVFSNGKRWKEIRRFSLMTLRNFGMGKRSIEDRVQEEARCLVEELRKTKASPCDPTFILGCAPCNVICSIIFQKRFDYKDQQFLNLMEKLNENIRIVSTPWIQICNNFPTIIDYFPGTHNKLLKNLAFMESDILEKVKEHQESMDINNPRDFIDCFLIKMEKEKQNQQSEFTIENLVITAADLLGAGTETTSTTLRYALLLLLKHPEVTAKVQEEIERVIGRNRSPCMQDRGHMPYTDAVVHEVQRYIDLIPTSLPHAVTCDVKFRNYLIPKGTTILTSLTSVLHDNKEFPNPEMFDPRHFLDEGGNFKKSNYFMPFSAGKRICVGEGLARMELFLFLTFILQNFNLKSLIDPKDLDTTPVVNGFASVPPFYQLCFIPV
CYP2C19 inh – inhibitors of human CYP2C19 | CYP2C19 Supersomes, luciferin-H EGE luminescence, 30 min | inhibition, % at 5 µM | 21% of 96,000 active | AID 778;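 active = CYP2C19 inhibition above a set limit at 5 µM in the primary screen, cut at about 50% in these data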;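 also: plate controls were negative control wells for no effect and 2.5 mM tranylcypromine positive control for full effect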
The depositor's hits bear a star; x = no result shown.

SMILES	CYP2C9 activ	CD11b adhes inh	CD11b adhes enh	CYP2C9 inhib	CYP2C19 act	CYP2C19 inh
COc1ccccc1-n1c(O)c(C=NCCN2CCNCC2)c(=O)[nH]c1=O	0.4	x	x	58*	0.7	35
CCOC(=O)c1c(C)n(Cc2ccco2)c2ccc(O)cc12	0.7	1	5	28	0.4	56*
CCOC(=O)c1cn2nc(OP(=S)(OCC)OCC)cc2nc1C	0.2	5	3	82*	0	98*
O=C(CCCOc1ccc(Cl)cc1Cl)N1CCC2(CC1)OCCO2	0.6	-1	4	45	0.3	74*
Cc1cc(OC(=O)CCCNC(=O)OC(C)(C)C)c2c3c(c(=O)oc2c1)CCC3	0.4	x	x	55*	0.6	41
Cc1ccccc1C1=NCC(=O)N(CC(=O)N2CCCCC2)c2sc(C)c(C)c21	0.6	-15	4	40	0.6	45
CCOC(=O)c1c(C)n(COCCO)c2ccc(O)cc12	0.9	12	0	9	0.8	16
Cc1ccc2cccc(OC(=O)N(C)c3ccccc3)c2n1	0.7	-6	1	28	0.1	90*
CN1CCc2c(C#N)c(Cl)nc(Cl)c2C1	x	-10	10	x	x	x
Cc1nn(-c2ccccc2)c2c1C(c1ccc3c(c1)OCO3)SCC(=O)N2 (stereo unspecified)	0.1	-33	0	90*	0.1	90*
Cn1cc(CCC(=O)N2CCC3(CC2)OCCO3)c2ccccc21	1.4	-5	-3	-40	0	98*
NCC1(c2ccc3c(c2)OCCO3)CCCC1	0.9	15	-1	8	1.1	-5
COCCOC(=O)C1=C(N)Oc2c(c(=O)oc3ccccc23)C1c1ccncc1 (stereo unspecified)	0	-8	-2	97*	0	96*
CC(=O)N1N=C2C3CCN(CC3)C2C1c1ccccc1 (stereo unspecified)	1.1	4	-5	-14	1.2	-18
COc1ccccc1-n1c(O)c(C=NCCCn2ccnc2)c(=O)[nH]c1=O	0.8	-7	-3	16	0.9	8
O=c1[nH]c2ccccc2c(=O)n1-c1cccc(Cl)c1	1	6	7	2	0.7	34
Cc1ccc2c(c1)C1CN(C)CCC1N2C(=O)COc1ccc(S(=O)(=O)N2CCOCC2)cc1 (stereo unspecified)	1	-19	-4	2	0.9	8
Cn1c[n+](C)cc1C(O)c1ccccc1 (stereo unspecified)	1.1	18	0	-6	1.1	-12
COc1cc(/C=N/NC(=O)CN2CC(c3ccccc3)CC2=O)ccc1OC(=O)N(C)C (stereo unspecified)	1.2	x	x	-24	1	-3
CCOC(=O)c1c(C)n(Cc2ccccc2)c2ccc(OCC(O)CN3C(=O)CNC3=O)cc12 (stereo unspecified)	0.1	-5	0	87*	0.3	68*
Cc1ccc2c(c1)CC1(CN2C)C(=O)NC(=O)N(c2ccccc2C)C1=O (stereo unspecified)	0.7	-8	0	32	0.9	13
CC(C(=O)c1cn(C)c2ccccc12)c1ccccc1 (stereo unspecified)	1.9	-5	-6	-90	0.8	17
CCC(=Nc1ccccc1NC(C)=O)c1c(O)n(C)c(=O)n(C)c1=O	0.7	-31	-1	34	0.8	15
CN(C)C(Cc1ccccc1)C(=O)c1ccc(-c2ccccc2)cc1 (stereo unspecified)	0.3	10	-3	74*	0.5	50
Cc1ccc2c(c1)CC1(CN2C)C(=O)NC(=O)N(c2cccc(C)c2C)C1=O (stereo unspecified)	0.8	-6	2	18	0.9	5
SMILES	CYP2C9 activ	CD11b adhes inh	CD11b adhes enh	CYP2C9 inhib	CYP2C19 act	CYP2C19 inh
CCc1c(C)nc(N)nc1N1N=C1SCC(N)=O	1.2	-34	-2	-20	1.2	-18
Cc1ccc2c(c1)CC1(CN2C)C(=O)NC(=O)N(c2ccc(C)c(C)c2)C1=O (stereo unspecified)	0.1	-9	-3	86*	0.5	53*
O=C(Nc1ccc(Cl)cc1C(=O)c1ccccc1)c1ccc(Br)o1	1.1	7	11	-8	1.1	-15
COc1cccc(CN2CCCCC2c2cccnc2)c1 (stereo unspecified)	0.8	3	-1	18	0.6	38
CCC(C)NC(=O)c1c(N)n(Cc2ccc3c(c2)OCO3)c2nc3ccccc3nc12 (stereo unspecified)	0.3	-2	2	67*	0.9	9
CC(=O)OC1N=C(c2ccccc2)c2cc(C)ccc2NC1=O (stereo unspecified)	0.9	-11	3	9	1	2
Clc1ccc2c(c1)C(c1ccccc1Cl)=NCc1nnc(N3CCN(CCSc4ccccc4)CC3)n1-2	0.3	2	-3	68*	0.9	8
CC1=NN(c2ccccc2)C(=O)C1/C=C1\C(=O)NC(=O)N(c2ccc(C)c(C)c2)C1=O (stereo unspecified)	0.3	-17	-1	68*	1.1	-15
O=c1[nH]c(=O)n(-c2cccc3ccccc23)c(O)c1C=NCCCn1ccnc1	0.3	-8	3	75*	0.8	22
CCN(CC)C1=NC(=[N+](CC)CC)c2ccccc21	0.7	47	-2	31	1.1	-14
Fc1ccc(CCNCc2ccc(Cl)c(Cl)c2)cc1	0.9	x	x	7	0	96*
COc1ccc(CN2CCN(c3ccccc3)CC2)c(C)c1C	1	2	-2	-3	0.2	83*
O=c1[nH]c(=O)n(C2CCCCCC2)c(O)c1C=NCCCN1CCOCC1	0.7	-2	0	34	0.9	10
C=CCOC(=O)COc1cc(C)cc2oc(=O)c3c(c12)CCC3	0.4	-6	-2	58*	0.2	84*
Cc1ccc(Cl)cc1-n1c(O)c(C=NCCCN2CCOCC2)c(=O)[nH]c1=O	1	-1	2	-1	0.9	6
Cc1ccc(O)c(CN2CCN(c3ccccc3)CC2)c1	0.3	5	-3	72*	0.1	93*
COc1ccccc1N1C(=O)NC(=O)C2(Cc3cc(C)ccc3N(C)C2)C1=O (stereo unspecified)	0.3	-10	1	68*	0.6	43
O=C1NC(=S)NC(=O)C12C(c1ccc(F)cc1)NC(=S)NC2c1ccc(F)cc1 (stereo unspecified)	1.1	7	-5	-13	1.2	-21
CC(C)Oc1cc(-n2c(=S)[nH]c3ccccc3c2=O)c(Cl)cc1Cl	0.3	x	x	72*	0.1	90*
CC(C)(C)OC(=O)c1c(N)n(Cc2ccco2)c2nc3ccccc3nc12	0.2	5	0	84*	0.5	52*

From PubChem
